# Test results reported in PubChem BioAssay AID2685 (National Center for Advancing Translational Sciences (NCATS), 2010).
# In all, about 320,000 compounds went through this assay and about 2,100 (0.66%) were called active. About 53% were inconclusive and are not listed. Calls come from the whole dose curve; as a rule, active = well fitted inhibition curve with a large enough effect in the signal ratio, with a control signal flat (not every such curve was filed as active); inconclusive = small, poorly fitted or top-dose-only effect, or effect the other way, or a change in a side signal; inactive = flat fitted curve, though single readings scatter; the % refers to the signal ratio. The sample as a whole holds a higher share of actives than the screen did.
# Assay: qHTS Assay for Lipid Storage Modulators in Drosophila S3 Cells;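 for cell number change: cells counted by Cell Tracker Red CMTPX staining in the red channel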; for lipid storage change, negative = inhibition: % is set by controls: 0 for no effect and ±100 for the full control effect
# Conditions: BODIPY lipid droplet fluorescence, 18-24 h, cells fed with added oleic acid; cell number change: measured here: cell count max response; series mostly up to 46.1 µM; lipid storage change, negative = inhibition: at the top concentration
# Procedure, shortened: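 Drosophila S3 cells got compounds at several concentrations plus oleic acid (400 uM solution). Laser-scanning cytometry with 488 nm excitation read lipid droplets at 500-530 nm and cells at 575-640 nm. Percent activity was relative to 20 uM Triacsin C.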
# Potency is the fitted concentration of half-maximal effect.
SMILES,outcome,cell number change [%],"lipid storage change, negative = inhibition",Potency
CC(=O)c1ccc(NC(=S)NC(=O)/C=C/c2ccco2)cc1,,-2.35,9.91% (inactive),
Cc1ccc(NC(=O)Nc2cccc([N+](=O)[O-])c2)cc1F,,-9.68,,9.2 µM (active)
CNC(=S)N/N=C/c1cn(Cc2ccc(F)cc2)c2ccccc12,inactive,-3.02,,
O=C(COC(=O)Cn1cnc2ccccc21)NCCC1=CCCCC1,,-15.3,-86.9% (inactive),
CN(c1ccccc1)S(=O)(=O)c1ccc(C(=O)NCc2cccs2)cc1,inactive,,,
O=C(Cc1ccccc1)NCC(=O)N/N=C/c1cccs1,,,7.5% (inactive),
O=C(Nc1ccc(S(=O)(=O)N2CCc3ccccc32)cc1)C(F)(F)F,inactive,-4.4,,
CN(C)S(=O)(=O)N1CCN(C(=O)c2ccccc2)CC1,,10.4,,23.1 µM (active)
CCOc1ccc(S(=O)(=O)N2CCCC(C(=O)NCc3ccncc3)C2)cc1C (stereo unspecified),inactive,9.24,,
CCCCn1c(SCC(=O)N(C)C)nnc1-c1ccncc1,inactive,9.01,,
COC(=O)[C@H](CC(C)C)NC(=O)NC1CCCCC1C (stereo partly specified),,-4.34,,25.9 µM (active)
COc1ccc(CNC(=O)c2noc(C(C)C)c2[N+](=O)[O-])cc1,,2.44,-2.76% (inactive),
O=C(Nc1cccc(Cl)c1)c1ccc2c(=O)n3c(nc2c1)CCCCC3,,-6.1,16% (inactive),
CC(=O)Nc1ccc(S(=O)(=O)N(C)CC(=O)OCC(=O)N2CCc3ccccc32)cc1,,-7.07,,20.6 µM (active)
CC(C)CCN1CC(C(=O)NC(C)C)CC1=O (stereo unspecified),,-5.32,1.74% (inactive),
COc1ccc(NC(C)=[N+](C)CCNS(=O)(=O)c2ccc(Cl)cc2)cc1,,,27.3% (inactive),
Cc1cc(C)c(O)c(NC(=S)NC(=O)Cc2ccccc2)c1,inactive,-14.2,,
C=CCn1c(C)cc(C(=O)COC(=O)c2ccc(N)c([N+](=O)[O-])c2)c1C,,5.39,13.4% (inactive),
CCN(CC)S(=O)(=O)c1ccc(C(=O)NCCOC(=O)c2ccc(F)cc2F)cc1,,,,4.61 µM (active)
O=C(C1CSC2(c3ccc(F)cc3)CCC(=O)N12)N1CCCCCC1 (stereo unspecified),,-5.6,,18.4 µM (active)
COc1ccc(C(=O)NNC(=O)CCCCC(=O)NNC(=O)c2ccc(OC)cc2)cc1,,-8.93,-11.8% (inactive),
O=C(CCN1CCCCCC1)Nc1cccc(F)c1,,-13.4,,25.9 µM (active)
Cc1ccc(NC(=O)CSc2nc(N)cc(=O)[nH]2)cc1Cl,inactive,22,,
CCCn1cc2c(c1-c1ccc(C)cc1)c(=O)n(C)c(=O)n2C,,4.81,-9.64% (inactive),
Cc1ccn2cc(-c3cccc(S(=O)(=O)N4CC(C)OC(C)C4)c3)nc2c1 (stereo unspecified),inactive,5.5,,

SMILES,outcome,cell number change [%],"lipid storage change, negative = inhibition",Potency
CCOC(=O)c1cc(CC)sc1/N=C/c1c(O)ccc2ccccc12,,1.95,21.6% (inactive),
CCCc1cc(=O)oc2cc(C)cc(OCC(=O)NCc3ccccn3)c12,,6.85,,11.6 µM (active)
COc1ccc(CN2CCCCC2C)cc1C (stereo unspecified),,16,-3.51% (inactive),
O=C(CN1C(=O)NC2(CCc3ccccc32)C1=O)c1ccc(Br)cc1 (stereo unspecified),,-20.3,-18.9% (inactive),
O=C(CSc1ccc2ccccc2n1)NCc1ccc2c(c1)OCO2,,26.9,19.1% (inactive),
Cc1noc(C)c1COC(=O)c1cc(S(=O)(=O)N2CCOCC2)ccc1F,,4.32,16% (inactive),
O=C(CN1C(=O)C2C3CCC(C3)C2C1=O)OCC(=O)c1cccc([N+](=O)[O-])c1 (stereo unspecified),inactive,2.72,,
COc1cc(N)c(Br)cc1C(=O)O,,,9.6% (inactive),
COc1cccc(OC)c1NC(=O)C1CCCN1C(=O)NCc1ccccc1 (stereo unspecified),,-20.9,,29.1 µM (active)
O=C(O)CC12CC3CC(C1)CC(n1ncc(NCc4ccc5c(c4)OCO5)c(Cl)c1=O)(C3)C2,,16.3,2.72% (inactive),
Cc1ccc(C(O)P(=O)(OC2CCCCC2)OC2CCCCC2)cc1 (stereo unspecified),,22.2,-12.5% (inactive),
O=c1c2nnn(-c3ccc(Br)cc3)c2ncn1Cc1ccccn1,,17.2,14.2% (inactive),
Cc1ccccc1NC(=O)c1c(C)cc(=O)oc1C,,,-2.94% (inactive),
COc1ccccc1CNC(=O)N1CCN(S(=O)(=O)c2ccc(Cl)cc2)CC1,,1.35,,0.13 µM (active)
Clc1ccc(CSc2ccc(-c3ccco3)nn2)cc1,inactive,,,
N#CCCNC(=O)Cn1c(COc2ccc(Cl)cc2)nc2ccccc21,,6.47,15% (inactive),
COc1ccc2nc(/C=N/NC(=O)[C@H](CCSC)NC(=O)OC(C)(C)C)ccc2c1,,13.4,0.135% (inactive),
N/C(=N\OC(=O)Cc1ccccc1[N+](=O)[O-])c1cccc(Br)c1,,-2.3,-1.94% (inactive),
COc1ccccc1CNc1cncnc1,inactive,7.04,,
O=C1CCCN1CCCNC(=S)Nc1ccccc1,,-7.97,15.3% (inactive),
COc1ccc(/C=C(/C#N)C(=O)NC2CCCCC2)cc1Br,,-11.6,8.79% (inactive),
CCCNC(=O)c1ccc2c(c1)S(=O)(=O)c1ccccc1C2=O,,6.31,-27.4% (inactive),
O=C(COC(=O)c1cccc(S(=O)(=O)N2CCCC2)c1)Nc1ccccc1,inactive,,,
Cc1cc(OCC(=O)NCCCn2ccnc2)c2c(C)c(C)c(=O)oc2c1,,,,13 µM (active)
Cc1cccc(N2CCN(C(=O)COc3ccc4c(c3)CCC4)CC2)c1C,,1.12,0.152% (inactive),

SMILES,outcome,cell number change [%],"lipid storage change, negative = inhibition",Potency
CCCS(=O)(=O)c1nc(S(=O)(=O)c2ccc(C)cc2)c(NCCCN(C)C)s1,,6.73,1.35% (inactive),
O=[N+]([O-])c1cccc(-c2nnc3n2CCCCC3)c1,inactive,8.75,,
COc1cc(/C=C/C(=O)NC2CCCCC2)cc(OC)c1OC,inactive,1.65,,
CCOC(=O)C1CCCN(CCC(=O)Nc2ccc(C)c(C)c2)C1 (stereo unspecified),,17,3.75% (inactive),
CCOc1ccc(NC(=O)Nc2cccc(C(=O)O)c2)cc1,,14.2,5.5% (inactive),
CCOC(=O)N1CCN(C(=O)CCSc2ccc(Cl)cc2)CC1,inactive,-8.05,,
COc1ccc(CNC(=O)c2ccc(Cl)c(S(=O)(=O)N3CCOCC3)c2)cc1OC,,-21,,1.64 µM (active)
COc1ccc(N2CCN(C(=O)NC34CC5CC(CC(C5)C3)C4)CC2)cc1,inactive,,,
Cc1c(C(=O)O/N=C(\N)c2ccccn2)cccc1[N+](=O)[O-],,7.58,7.81% (inactive),
C=CCN(C(=O)Cn1c(C(=O)OC)cc2oc(C)cc21)c1ccccc1,,-13,-6.54% (inactive),
COc1ccccc1N1CCN(CC(=O)Nc2ccnn2C2CCCC2)CC1,,1.72,6.76% (inactive),
Cn1cc(S(=O)(=O)N2CCOCC2)cc1C(=O)Nc1cccc(Cl)c1,,-6.63,,7.31 µM (active)
CCOC(=O)C(NC(=O)N1CCCCC1)(c1ccccc1)C(F)(F)F (stereo unspecified),,-0.413,-12.7% (inactive),
O=C(NCc1cccc(Cl)c1)C1CCC(=O)N(CCN2CCOCC2)C1 (stereo unspecified),,19,33% (inactive),
CC(C)N1C/C(=C/c2cccnc2)C(=O)/C(=C/c2cccnc2)C1,,-15.1,,23.1 µM (active)
COc1ccc(OC)c(NC(=O)CCCc2ccccc2)c1,inactive,8.01,,
O=C(CSc1nnc(-c2ccncc2)n1CC1CCCO1)Nc1ccccc1Cl (stereo unspecified),,2.31,6.87% (inactive),
CCOC(=O)N1CCN(C(=O)c2ccc(CNS(=O)(=O)c3ccc(OC)cc3)cc2)CC1,,,3.37% (inactive),
CCCNC(=O)CSCc1nc(-c2ccc(SC)cc2)oc1C,,10.2,6.01% (inactive),
CCOC(=O)CNC(=O)CSc1nc(Cc2cccs2)nc2ccccc12,,-11.5,-32.5% (inactive),
CCN(CC)C(c1ccc(F)cc1)c1nnnn1C1CCCCC1 (stereo unspecified),,-7.83,10.6% (inactive),
NC(=O)CN1CCN(C2CC(=O)N(CCc3ccccc3)C2=O)CC1 (stereo unspecified),,2.77,-0.508% (inactive),
O=C(O)c1cccc(-c2ccc(/C=C3/SC(=Nc4ccccc4)N(Cc4cccnc4)C3=O)o2)c1,,-5.87,6.57% (inactive),
O=C(Nc1ccc(Br)cc1)C1CCCN(C2=NS(=O)(=O)c3ccccc32)C1 (stereo unspecified),,0.774,7.4% (inactive),
COc1ccccc1C(CC(=O)Nc1ccc(C)c(C)c1)c1ccc(OC(C)C)cc1 (stereo unspecified),,11.9,-0.923% (inactive),

SMILES,outcome,cell number change [%],"lipid storage change, negative = inhibition",Potency
CCC(C)(C)NC(=O)C(c1ccc(O)cc1)N(CCOC)C(=O)CCC(=O)Nc1nccs1 (stereo unspecified),,-13.3,-16.7% (inactive),
Cc1ccc(C)n1NC(=O)c1ccc(Cl)cc1Cl,inactive,0.742,,
COc1ccc2c(c1OC)C(=O)N1C2SC[C@H]1C(=O)NC1CC1 (stereo partly specified),,-0.291,-17.9% (inactive),
Fc1ccc(C2c3[nH]c4ccccc4c3CCN2Cc2cccn2-c2ncccn2)cc1 (stereo unspecified),,1.18,-15.7% (inactive),
O=C(Nc1ccncc1)c1sc2ccccc2c1Cl,inactive,17.8,,
O=[N+]([O-])c1cc(S(=O)(=O)N2CCCCCC2)ccc1Cl,,-8.42,-17.4% (inactive),
Cc1cccn2c(=O)c3cc(C(N)=S)c(=N)n(CCCOC(C)C)c3nc12,,3.82,,9.2 µM (active)
Cc1ccc(NC(=O)c2cccs2)cc1[N+](=O)[O-],,-1.31,6.94% (inactive),
COc1ccc(Cl)cc1NC(=O)C1CCCN(S(=O)(=O)c2cccc3nonc23)C1 (stereo unspecified),,8.35,6.59% (inactive),
Cc1ccc(-c2cccc(C3CC=CC4C3C(=O)N(Cc3ccccc3)C4c3ccc(C(F)(F)F)cc3)c2)cc1 (stereo unspecified),inactive,0.818,,
O=C(NNc1nc2c(F)cc(F)cc2s1)c1ccccc1,,6.06,21.3% [at 9.22 µM] (inactive),
CCOC(=O)C1(Cc2ccccc2C(F)(F)F)CCN(C2CCN(C(C)=O)CC2)CC1,,11.4,6.45% (inactive),
O=C(CN(C(=O)c1csnn1)c1cccc(Cl)c1)NCCc1ccccc1,inactive,12.4,,
Clc1ccc(CNC2CCCC2)cc1,,-30.8,,20.6 µM (active)
CCCCN(C(=S)NC(=O)c1ccccc1)c1c(N)n(Cc2ccccc2)c(=O)[nH]c1=O,,-12.7,-6.94% (inactive),
Cc1noc(C)c1COC(=O)c1csc2c1CCCC2,inactive,,,
Cc1cccc(OCC(=O)N=Nc2c(O)[nH]c3ccc([N+](=O)[O-])cc23)c1,,-0.974,-6.55% (inactive),
O=S(=O)(c1ccc(Oc2ccc(Br)cc2)cc1)N1CCOCC1,,-10,,13 µM (active)
O=C(Nc1cccc(NC(=O)c2ccc([N+](=O)[O-])o2)c1)c1ccco1,,19.2,,5.8 µM (active)
COCCNC(=O)Cn1nc(-c2ccccc2C)ccc1=O,,8.76,-4.82% (inactive),
COC(=O)CN1C(=O)N/C(=C/c2ccc(OC)cc2)C1=O,,-7.72,-9.61% (inactive),
Cn1c(CCNC(=O)c2ccc(Cl)cc2)n[nH]c1=S,,-13.4,-23.5% (inactive),
CCOc1ccc(NC(=O)Nc2cc(OCC(F)(F)F)cc(OCC(F)(F)F)c2)cc1,,-25.7,,5.8 µM (active)
CCOc1ccc(C(C)=O)cc1CSC(=N)N,,0.606,3.16% (inactive),
